Values joined by “and” are separate entries in the source; they are usually repeats but may differ in a detail not shown here. Identical values can stand only once. Results filed as inconclusive are left out. For some assays here: Entries with a potency or affinity are not part of this list. More than one record can exist for a structure, and the calls need not agree. Active and inactive are the calls of the source. Unless noted, the rule behind the calls is not given here.
Columns and labels:
[1] = polyglutamine-triggered caspase-3 activation inhibitors, cell-based (AID 1583); details: polyglutamine-induced caspase-3 activation, cell assay; stronger effect = higher value;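 tested at 10 µM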
[2] = suppressors of polyQ aggregation in yeast, 75Q-TubU reporter (AID 1593); details: Yeast 75Q polyglutamine aggregation reporter
[3] = rescue of polyQ-huntingtin neuronal dysfunction in worms, whole organism, C. elegans mechanosensory neurons, N-terminal huntingtin (AID 1599); details: touch response, stronger effect = higher value
[4] = inhibitors of mitochondrial cytochrome c release, biochemical, purified mitochondria (AID 1603); details: stronger effect = lower value;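 note: mouse liver mitochondria challenged with calcium chloride; signal normalized to the plate average as 100%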
[5] = inhibitors of polyQ protein aggregation (AID 1604); details: polyglutamine-induced protein aggregation inhibition assay; stronger effect = higher value; tested at 2.5 µM
[6] = enhancers of glutamate uptake in motor neurons, MN-1 cell line (AID 1612); details: MN-1 motor neuron cells, stronger effect = higher value;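 note: tested at 1 µM final; 0% = mean of DMSO vehicle wells on each plate; positive means more glutamate uptake than control and negative means less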
[7] = reducers of polyQ inclusions in PC12 cells, cell-based, NGF-treated PC12, GFPQ80 (AID 1614); details: PC12 NGF-treated GFP-polyQ80 inclusion reduction;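 note: lower means fewer inclusions and 0 means no inclusions at all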
[8] = suppressors of polyglutamine aggregation in yeast, 75Q-TubH (AID 1616); details: S. cerevisiae 75Q-TubH polyglutamine aggregation suppression; stronger effect = higher value
[9] = liver-stage malaria parasite growth inhibition, primary screen, cell-based, HepG2, luciferase luminescence, HepG2 viability (AID 624349; in the data active = parasite load remaining mostly below about 12%, no sharp cut-off; inactive = mostly above about 10%;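 note: 100% = mean of DMSO negative control wells on the same plate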); details: P. berghei liver stage in HepG2, luciferase luminescence, concentration not given here; parasite load remaining: stronger effect = lower value; viability: measured here: HepG2 viability without parasites
[10] = sensitizers of A549 cells to miR-34 induction, primary screen, imaging, A549 dox-inducible miR-34, nuclei and caspase counts (AID 1347080;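 active = compounds whose cell count with miR-34 switched on is under 0.7 times the count with it off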); details: A549 miR-34 inducible, Hoechst nuclei count, 48 h
[11] = enhancers of SMN2 over SMN1 splicing, cell-based, SMN2/SMN1 luciferase reporters (AID 1598); details: SMN2 vs SMN1 luciferase splicing reporter cells, at 10 µM; SMN1 luciferase ratio: measured here: SMN1 luciferase reporter average; SMN2 luciferase ratio: measured here: SMN2 luciferase reporter average, stronger effect = higher value; SMN2/SMN1 luciferase ratio: stronger effect = higher value
[12] = survival rescue of mitochondrial mutant cells in low glucose, primary screen, MELAS cybrids, Rieske KO mouse fibroblasts, CellTiter-Glo (AID 1508586;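 active = mean z-score across replicates of 1.96 or higher in either the MELAS or the Rieske mutant cell line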;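 note: z relative to plate mean and SD of compound and empty wells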)
[13] = kinase inhibitors against Plasmodium liver-stage infection, cell-based, known kinase inhibitor set, luminescence, hepatoma host viability (AID 624392); details: Plasmodium liver stage in hepatoma cells, luciferase luminescence, concentration not given here; liver cell % of control: measured here: host liver cell viability; parasite % of control: stronger effect = lower value;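 note: infected cells incubated roughly two days before readout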
[14] = biological target: NAD(+) hydrolase SARM1 (Homo sapiens) (UniProt Q6SZW1); test: SARM1 TIR NADase inhibitors, cell lysate, NAD-Glo luminescence (AID 1508614;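 active = compound whose remaining NAD level is above about 45 nM, limit read from the data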;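 note: higher remaining NAD means stronger inhibition of SARM1 NADase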); details: SAM-TIR HEK293T lysate NADase, at 1 µM, stronger effect = higher value
[15] = hESC survival regulators, cell-based (AID 493140); details: human embryonic stem cell survival screen; stronger effect = higher value;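 note: cells exposed to compounds for four days before counting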
[16] = biological target: Mitogen-activated protein kinase 7 (Homo sapiens) (UniProt Q13164); test: ERK5 transactivation activators in reporter cells, primary screen, cell-based, HTS (AID 1508626;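 active = luciferase signal above three times the same-plate solvent-only control wells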;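 note: luciferase driven by Gal4-ERK5 fusion binding five Gal4 sites before minimal TATA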); details: HeLa Gal4-ERK5 transactivation, 18 h, at 5 µM, stronger effect = higher value
[17] = test system: Hepatitis C virus NS3 helicase; test: HCV NS3 helicase inhibitors, primary screen, biochemical, fluorescence polarization, LOPAC1280 library (AID 687035; in the data active = inhibition above about 37%); details: Purified HCV NS3 helicase, Cy5-dT15 ssDNA binding fluorescence polarization; stronger effect = higher value; concentration not given here
[18] = Cy5 fluorescence quenching or enhancement artefacts, artefact control for HCV NS3 helicase inhibitor project, biochemical, LOPAC1280 (AID 687037); details: Cy5-DNA-NS3h complex fluorescence interference counterscreen
[19] = stronger effect = lower value, cell number ratio, induced over uninduced
[20] = measured here: relative caspase fold change +Dox/-Dox
[21] = measured here: total cells with miR-34 induction, stronger effect = lower value
[22] = measured here: total cells without miR-34 induction
[23] = MELAS cybrid survival, CellTiter-Glo 48 h, stronger effect = higher value
[24] = Rieske KO mouse fibroblast survival, CellTiter-Glo 72 h

Chain of NAD(+) hydrolase SARM1 (Homo sapiens) (Q6SZW1 whole entry, looked up): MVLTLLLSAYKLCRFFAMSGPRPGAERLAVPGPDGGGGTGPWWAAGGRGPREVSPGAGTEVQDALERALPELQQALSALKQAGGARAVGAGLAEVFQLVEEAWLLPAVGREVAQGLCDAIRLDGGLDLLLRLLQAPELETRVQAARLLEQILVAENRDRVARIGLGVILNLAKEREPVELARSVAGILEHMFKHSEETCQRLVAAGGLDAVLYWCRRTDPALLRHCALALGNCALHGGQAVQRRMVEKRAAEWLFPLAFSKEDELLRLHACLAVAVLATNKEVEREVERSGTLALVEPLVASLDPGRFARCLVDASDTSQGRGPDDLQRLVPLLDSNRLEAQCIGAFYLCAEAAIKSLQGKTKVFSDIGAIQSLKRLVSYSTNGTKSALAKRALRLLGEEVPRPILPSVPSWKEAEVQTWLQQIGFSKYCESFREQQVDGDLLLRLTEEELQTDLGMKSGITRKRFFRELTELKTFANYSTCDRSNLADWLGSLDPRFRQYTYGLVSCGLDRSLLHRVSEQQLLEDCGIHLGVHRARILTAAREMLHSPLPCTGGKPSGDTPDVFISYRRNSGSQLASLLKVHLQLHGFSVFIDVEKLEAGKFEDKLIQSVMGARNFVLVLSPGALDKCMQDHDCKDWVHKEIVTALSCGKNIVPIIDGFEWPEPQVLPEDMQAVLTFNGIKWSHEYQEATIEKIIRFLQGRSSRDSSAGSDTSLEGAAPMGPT
Chain of Mitogen-activated protein kinase 7 (Homo sapiens) (Q13164 whole entry, looked up, the tested form may be a part): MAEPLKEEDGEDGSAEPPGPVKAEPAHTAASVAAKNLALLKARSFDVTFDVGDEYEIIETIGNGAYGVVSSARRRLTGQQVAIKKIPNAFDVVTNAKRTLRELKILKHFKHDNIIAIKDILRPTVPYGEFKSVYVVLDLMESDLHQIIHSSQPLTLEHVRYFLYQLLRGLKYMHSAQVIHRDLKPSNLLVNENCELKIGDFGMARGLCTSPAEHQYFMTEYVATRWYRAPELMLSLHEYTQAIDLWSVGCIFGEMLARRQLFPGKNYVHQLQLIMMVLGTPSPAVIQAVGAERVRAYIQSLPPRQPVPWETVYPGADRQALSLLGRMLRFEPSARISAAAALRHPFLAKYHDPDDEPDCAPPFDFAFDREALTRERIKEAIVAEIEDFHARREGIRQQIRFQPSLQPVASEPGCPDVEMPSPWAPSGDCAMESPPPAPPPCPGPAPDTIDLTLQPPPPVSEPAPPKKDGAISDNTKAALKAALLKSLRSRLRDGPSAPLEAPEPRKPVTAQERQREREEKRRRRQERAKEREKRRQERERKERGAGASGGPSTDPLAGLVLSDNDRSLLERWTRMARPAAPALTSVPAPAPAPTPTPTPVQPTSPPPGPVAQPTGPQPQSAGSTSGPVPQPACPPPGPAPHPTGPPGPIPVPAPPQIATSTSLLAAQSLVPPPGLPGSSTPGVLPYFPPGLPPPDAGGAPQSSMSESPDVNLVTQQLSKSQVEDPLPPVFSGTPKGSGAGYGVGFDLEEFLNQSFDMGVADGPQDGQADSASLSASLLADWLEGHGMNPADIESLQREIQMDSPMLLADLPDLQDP

SMILES: CC1(C)S[C@@H]2[C@H](NC(=O)[C@@H](N)c3ccc(O)cc3)C(=O)N2[C@H]1C(=O)O
- inhibition [1]: 1.98%
- score [2]: 1.39
- rescue above control [3]: 1.27
- cytochrome c release ratio [4]: 1.03
- inhibition of aggregation [5]: 54.5%
- glutamate uptake change [6]: 1.23%
- inclusion score [7]: 2
- aggregation suppression score [8]: 1.15
- parasite load remaining [9]: 98.1% (inactive) and 66.2% (inactive)
- viability [9]: 75% and 90.3%
- fold change [10, 19]: 0.918 (inactive)
- fold change [10, 20]: 1.48
- cell count [10, 21]: 11000
- cell count [10, 22]: 12000

SMILES: O[N+]1=CC=CCC1=S.On1ccccc1=S.[Zn]
- score [2]: 0.07
- SMN1 luciferase ratio [11]: 0.04
- SMN2/SMN1 luciferase ratio [11]: 1.77 (active)
- SMN2 luciferase ratio [11]: 0.08
- rescue above control [3]: 16
- cytochrome c release ratio [4]: 1.27
- inhibition of aggregation [5]: 0%
- glutamate uptake change [6]: -74.2%
- aggregation suppression score [8]: -0.0147
- parasite load remaining [9]: -0.27% (inactive) and -0.08% (inactive)
- viability [9]: 2.62% and 0%
- fold change [10, 19]: 0.416 (active)
- fold change [10, 20]: 2.93
- cell count [10, 21]: 79
- cell count [10, 22]: 190

SMILES: CN[C@H](CC(C)C)C(=O)N[C@H]1C(=O)N[C@@H](CC(N)=O)C(=O)N[C@H]2C(=O)N[C@H]3C(=O)N[C@H](C(=O)N[C@H](C(=O)O)c4cc(O)cc(O)c4-c4cc3ccc4O)[C@H](O)c3ccc(c(Cl)c3)Oc3cc2cc(c3O[C@@H]2OC(CO)[C@@H](O)[C@H](O)[C@H]2O[C@H]2C[C@](C)(N)[C@H](O)[C@H](C)O2)Oc2ccc(cc2Cl)[C@H]1O (stereo partly drawn)
- parasite load remaining [9]: 59.3% (inactive)
- viability [9]: 113%
- fold change [10, 19]: 0.843 (inactive)
- fold change [10, 20]: 1.57
- cell count [10, 21]: 8980
- cell count [10, 22]: 10700
- z-score [12, 23]: -0.371 (inactive)
- z-score [12, 24]: -0.181

SMILES: CN1C2CC[C@H]1CC(OC(=O)C(O)c1ccccc1)C2 (stereo partly drawn)
- score [2]: 1.13
- rescue above control [3]: -4.02
- glutamate uptake change [6]: -10.2%
- inclusion score [7]: 2
- aggregation suppression score [8]: 1.37
- fold change [10, 19]: 0.844 (inactive)
- fold change [10, 20]: 1.44
- cell count [10, 21]: 10300
- cell count [10, 22]: 12200

SMILES: CN(C)CCC(CSc1ccccc1)Nc1ccc(S(=O)(=O)NC(=O)c2ccc(N3CCN(Cc4ccccc4-c4ccc(Cl)cc4)CC3)cc2)cc1[N+](=O)[O-] (stereo not drawn)
- liver cell % of control [13]: 65.5% and 90.4% and 88.4%
- parasite % of control [13]: 27.6% (inactive) and 29.4% (inactive) and 37% (inactive)
- fold change [10, 19]: 0.995 (inactive)
- fold change [10, 20]: 0.778
- cell count [10, 21]: 5830
- cell count [10, 22]: 5860
- z-score [12, 23]: -0.297 (inactive)
- z-score [12, 24]: -2.14

SMILES: COc1ccc(C(=O)c2ccc(C)cc2)c(O)c1
- fold change [10, 19]: 0.81 (inactive)
- fold change [10, 20]: 1.2
- cell count [10, 21]: 4460
- cell count [10, 22]: 5510
- remaining NAD [14]: 10 nM (inactive)

SMILES: C=N[C@@H](C(=O)N[C@@H]1C(=O)N2[C@@H]1SC(C)(C)[C@@H]2C(=O)O)c1ccccc1
- survival [15]: 22.6 (inactive)
- parasite load remaining [9]: 47.6% (inactive) and 102% (inactive)
- viability [9]: 47.2% and 93.5%
- fold change [10, 19]: 0.849 (inactive)
- fold change [10, 20]: 1.16
- cell count [10, 21]: 8000
- cell count [10, 22]: 9420
- luciferase signal [16]: 80 AU (inactive)

SMILES: Cc1[nH]c(C=C2C(=O)Nc3ccccc32)c(C)c1CCC(=O)O
- liver cell % of control [13]: 515% and 322% and 191%
- parasite % of control [13]: 51% (inactive) and 49.5% (inactive) and 54.8% (inactive)
- fold change [10, 19]: 0.955 (inactive)
- fold change [10, 20]: 0.799
- cell count [10, 21]: 7040
- cell count [10, 22]: 7360
- z-score [12, 23]: -0.288 (inactive)
- z-score [12, 24]: 0.507

SMILES: COc1ccc(-c2ccc3c(N4CCOCC4)nc(N4CC(C)OC(C)C4)nc3n2)cc1CO (stereo not drawn)
- liver cell % of control [13]: 228% and 225% and 144%
- parasite % of control [13]: 168% (inactive) and 180% (inactive) and 510% (inactive)
- fold change [10, 19]: 1.04 (inactive)
- fold change [10, 20]: 0.95
- cell count [10, 21]: 2720
- cell count [10, 22]: 2620
- z-score [12, 23]: 3.15 (active)
- z-score [12, 24]: -0.466

SMILES: CCc1c(C(=O)NCCc2ccc(N3CCCCC3)cc2)[nH]c2ccc(Cl)cc12
- inhibition [17]: 0% (inactive)
- fluorescence ratio (interference) [18]: 1 (inactive)
- fold change [10, 19]: 0.939 (inactive)
- fold change [10, 20]: 0.558
- cell count [10, 21]: 7490
- cell count [10, 22]: 7980
- z-score [12, 23]: 0.376 (inactive)
- z-score [12, 24]: -0.206

SMILES: Cc1ccccc1-n1c(Cn2nc(-c3cccc(O)c3)c3c(N)ncnc32)nc2cccc(C)c2c1=O
- liver cell % of control [13]: 93.6% and 86.4% and 105%
- parasite % of control [13]: 34.6% (inactive) and 44.4% (inactive) and 71.3% (inactive)
- fold change [10, 19]: 0.979 (inactive)
- fold change [10, 20]: 0.801
- cell count [10, 21]: 7710
- cell count [10, 22]: 7880
- z-score [12, 23]: -0.245 (inactive)
- z-score [12, 24]: -0.436

SMILES: COC(C(=O)N1Cc2[nH]nc(NC(=O)c3ccc(N4CCN(C)CC4)cc3)c2C1)c1ccccc1 (stereo not drawn)
- liver cell % of control [13]: 82.1% and 96.2% and 98.6%
- parasite % of control [13]: 40.2% (inactive) and 56.3% (inactive) and 75.4% (inactive)
- fold change [10, 19]: 1.01 (inactive)
- fold change [10, 20]: 0.994
- cell count [10, 21]: 1850
- cell count [10, 22]: 1820
- z-score [12, 23]: 1.1 (inactive)
- z-score [12, 24]: -2.53

SMILES: O=C(c1cccnc1)N1CCOCC1
- fold change [10, 19]: 0.924 (inactive)
- fold change [10, 20]: 0.837
- cell count [10, 21]: 7970
- cell count [10, 22]: 8630
- remaining NAD [14]: 10 nM (inactive)

SMILES: CC1(C)S[C@@H]2[C@H](NC(=O)[C@H](NC(=O)N3CCNC3=O)c3ccccc3)C(=O)N2C1C(=O)O (stereo partly drawn)
- inhibition [1]: 10.9%
- score [2]: 1.31
- rescue above control [3]: -2.48
- cytochrome c release ratio [4]: 1.14
- inhibition of aggregation [5]: 54.5%
- glutamate uptake change [6]: 7.74%
- inclusion score [7]: 2
- aggregation suppression score [8]: 1.29
- survival [15]: 4.75 (inactive)
- parasite load remaining [9]: 188% (inactive) and 42.9% (inactive)
- viability [9]: 87.9% and 114%
- fold change [10, 19]: 0.882 (inactive)
- fold change [10, 20]: 3.93
- cell count [10, 21]: 12000
- cell count [10, 22]: 13600

SMILES: CCN(CC)CCNC(=O)c1c(C)[nH]c(C=C2C(=O)Nc3ccc(F)cc32)c1C
- liver cell % of control [13]: 117% and 132% and 81.2%
- parasite % of control [13]: 0.0958% (inactive) and 0.227% (active) and 376% (inactive)
- fold change [10, 19]: 0.743 (inactive)
- fold change [10, 20]: 1.2
- cell count [10, 21]: 2230
- cell count [10, 22]: 3000
- z-score [12, 23]: -0.621 (inactive)
- z-score [12, 24]: -1.61

SMILES: Cc1cc(Nc2nc(NC(C)c3ccc(F)cc3)c(C#N)cc2F)n[nH]1 (stereo not drawn)
- liver cell % of control [13]: 55.1% and 77.3% and 95.6%
- parasite % of control [13]: 1.2% (inactive) and 12.7% (inactive) and 40% (inactive)
- fold change [10, 19]: 1.16 (inactive)
- fold change [10, 20]: 0.511
- cell count [10, 21]: 1300
- cell count [10, 22]: 1120
- z-score [12, 23]: 2.18 (active)
- z-score [12, 24]: -3.18

Source: PubChem BioAssay
